This note sets out measurements from the supplement of paper PMC6555819.

What all share (experiment): PBM binding z-score (relative to random genomic background probes); higher = stronger binding; sequences stand for … in GC…GCGATTGACAGCGTAGAATGAAGG
In experiment [1] the test system is FXR:RXRa (NR concentration 270 nM, RXRa partner concentration 90 nM). The procedure, abridged:
(§1)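 Binding buffer was PBS pH 7.4 with 2% milk, 0.02% Triton X-100, 1 mM DTT, 0.2 mg/mL BSA and 0.4 mg/ml salmon testes DNA. In it, ligand-free nuclear receptor dimers were incubated 1 h on custom Agilent 4×180K protein-binding microarrays carrying double-stranded probes. Antibodies against each partner (one per run) detected binding, and z-scores were calculated against random background probes after regression normalization of scanned fluorescence.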

Experiment [2] deals with LXRa:RXRa (NR concentration 270 nM, RXRa partner concentration 90 nM). In outline:
as §1

Experiment [3] concerns LXRa homodimer (NR concentration 270 nM). The procedure, abridged: as §1
Experiment [4] has as its system LXRb:RXRa (NR concentration 270 nM, RXRa partner concentration 90 nM). The procedure, abridged:
as §1

The subject of experiment [5] is LXRb homodimer (NR concentration 270 nM). In outline:
as §1

In experiment [6] the test system is PPARa:RXRa (NR concentration 270 nM, RXRa partner concentration 90 nM). In outline: as §1
The subject of experiment [7] is PPARg:RXRa (NR concentration 180 nM, RXRa partner concentration 90 nM). In outline:
as §1

Experiment [8] deals with PPARg:RXRa 270nM:90nM, anti-RXR (NR concentration 270 nM, RXRa partner concentration 90 nM). In outline:
as §1

The test system of experiment [9] is PPARg:RXRa 30nM:10nM, anti-RXR (NR concentration 30 nM, RXRa partner concentration 10 nM). In outline:
as §1

In experiment [10] the test system is PPARg:RXRa 90nM:30nM, anti-RXR (NR concentration 90 nM, RXRa partner concentration 30 nM). The procedure, abridged: as §1
Experiment [11] deals with PPARg:RXRa DBDmut IVT, anti-RXR (DBD mutation: RXRa K156A/R161A, NR concentration 270 nM, RXRa partner concentration 90 nM). In outline:
as §1

The subject of experiment [12] is PPARg:RXRa IVT, anti-PPARg (NR concentration 270 nM, RXRa partner concentration 90 nM). In outline:
as §1

Experiment [13] concerns PPARg DBDmut:RXRa IVT, anti-PPARg (DBD mutation: PPARg1 K132A/R137A, NR concentration 270 nM, RXRa partner concentration 90 nM). The procedure, abridged: as §1
Experiment [14] has as its system PPARg DBDmut IVT, anti-PPARg (DBD mutation: PPARg1 K132A/R137A, NR concentration 270 nM). The procedure, abridged: as §1
For experiment [15], the system named is PPARg homodimer (NR concentration 180 nM). In outline: as §1
For experiment [16], the system named is PXR:RXRa (NR concentration 270 nM, RXRa partner concentration 90 nM). In outline: as §1
The test system of experiment [17] is PXR homodimer (NR concentration 270 nM). The procedure, abridged:
as §1

Experiment [18] relates to RARa:RXR (NR concentration 270 nM, RXRa partner concentration 90 nM). In outline: as §1
Experiment [19] has as its system RARa homodimer (NR concentration 270 nM). In outline:
as §1

For experiment [20], the system named is RARb:RXRa (NR concentration 270 nM, RXRa partner concentration 90 nM). The procedure, abridged: as §1

With GCTAGCTGGTCAGTAAAAGGTCACACACCGGTCG, the PBM binding z-score came out at 3.2 in [1]; 4.47 in experiment [2]; 4.35 in [3]; 3.88 in experiment [4]; 0.195 in experiment [5]; 4.21 in experiment [6]. The PBM binding z-score was found to be 2.43 in [7]; 4.13 in experiment [8]; 1.46 in experiment [9]; 3.75 in experiment [10]; 0.546 in [11]; 2.35 in [12]. Further, the PBM binding z-score in experiment [13] is 0.0238; in [14], -0.213; in [15], 5.71; in experiment [16], 5.04; in [17], 0.209; in [18], 6.16. Also, the values for the PBM binding z-score in experiment [19] and in experiment [20] were 2.36 and 4.23, respectively.
As for CCTGCAAGGTCATGGTCAGCTAATCTACAGTATG, the PBM binding z-score in [1] was 6.95; in [2], 5.02; in experiment [3], 0.64; in [4] it was 4.16; in [5], 0.00573; in [6], 5.68. Also, the PBM binding z-score in [7] stood at 4.66; in [8], 5.14; in experiment [9], 2.07; in experiment [10], 3.51; in experiment [11], 2.84; in experiment [12], 3.3. The PBM binding z-score in [13] turned out to be 1.03; in experiment [14], 1.64; in [15] it was 3.29; in [16] it was 4.62; in experiment [17], 0.377; in experiment [18] it was 5.57. The PBM binding z-score in experiment [19] came out at 1.03; in experiment [20], 5.04.
On to CGTCAAAGTTCAACTAAGGTAACATAAAGCACGC, for which the PBM binding z-score in experiment [1] came to 7; in [2], 6.17; in [3] it was 4.4; in experiment [4], 4.25; in experiment [5] it was 1.93; in experiment [6], 5.1. For the same sequence, the PBM binding z-score was 5.41 in experiment [7]; 5.57 in experiment [8]; 2.61 in experiment [9]; 4.55 in experiment [10]; 0.273 in [11]; 2.52 in experiment [12]. The PBM binding z-score in [13] is 1.34; in [14], 1.66; in experiment [15], 3.27; in [16] it was 5.54; in [17], 3.1; in [18], 4.35. Besides, the PBM binding z-score turned out to be 1.57 in experiment [19] and 5.25 in experiment [20].
As to CCTATTAGTTGACCATAAGGCCAACCGAAGCTCG, the PBM binding z-score in experiment [1] is 0.949; in experiment [2], 0.37; in experiment [3], 0.825; in [4], 0.782; in experiment [5], 0.89; in experiment [6] it was 0.392. In addition, the PBM binding z-score in [7] is 0.405; in [8] it was 0.45; in [9] it was 0.0484; in experiment [10] it was 0.551; in experiment [11] it was 0.55; in experiment [12], 0.487. The PBM binding z-score in [13] stood at 0.478; in experiment [14] it was 0.312; in experiment [15], 1.95; in experiment [16], 0.947; in experiment [17] it was 1.1; in experiment [18], 0.845. In addition, the PBM binding z-score stood at 1.87 in [19] and 1.34 in experiment [20].
Turning to ATCTCTAGGTAAAGTTCGGTGAAAGATCGATAGA, the PBM binding z-score in experiment [1] stood at 0.889; in [2] it was 1.94; in experiment [3], 0.491; in experiment [4] it was 0.602; in [5] it was 0.935; in experiment [6], 1.22. In addition, the PBM binding z-score was 1.55 in [7]; 2.48 in experiment [8]; 1.27 in experiment [9]; 2.34 in [10]; 2.6 in experiment [11]; 2.15 in experiment [12]. The PBM binding z-score in experiment [13] amounted to 1.46; in [14], 1.56; in experiment [15], 0.996; in [16], 0.633; in experiment [17], 0.941; in experiment [18] it was 0.644. For the same sequence, the values for the PBM binding z-score in experiment [19] and in [20] were 1.22 and 0.896, respectively.
For TCGAGTAAGTTAGGGGCATTCAGAATGGCGTCGA, the PBM binding z-score in experiment [1] is 0.474; in experiment [2] it was 0.581; in experiment [3], -0.298; in experiment [4], 0.52; in experiment [5], -1.13; in experiment [6], 0.686. The PBM binding z-score in [7] was -0.191; in [8], 0.338; in [9], 1.03; in [10], 0.613; in experiment [11], 0.867; in [12], -0.26. Also, the PBM binding z-score in experiment [13] was -1.43; in experiment [14], -0.704; in experiment [15] it was 0.141; in experiment [16], 0.512; in experiment [17], 0.0747; in experiment [18], 0.66. Also, the PBM binding z-score in [19] is -0.608; in [20], 0.456.
For the sequence ATCTCTAGGTAACAAGTTCAGTCAAAGAGAGGAC, the PBM binding z-score in [1] is 0.865; in experiment [2] it was 0.77; in experiment [3], 0.75; in experiment [4], 0.867; in experiment [5], 0.743; in experiment [6], 1.5. In addition, the PBM binding z-score worked out at 1.4 in experiment [7]; 2.12 in [8]; 1.16 in [9]; 1.85 in experiment [10]; 3.46 in experiment [11]; 2.97 in [12]. For the same sequence, the PBM binding z-score in experiment [13] is 1.25; in [14], 1.27; in experiment [15], 1.63; in [16], 1.77; in [17], 2.04; in experiment [18] it was 1.1. The PBM binding z-score in experiment [19] came out at 1.66; in experiment [20], 1.62.
